Measurements from PubChem BioAssay (NCATS).
Records with an inconclusive call do not appear. Activity calls are given as the source filed them. The call rests on the fitted dose curve; in most records, active means well fitted curve in the direction sought with a large enough effect; inconclusive means small, poorly fitted or top-dose-only effect, or another doubt; inactive means no such curve, though single readings can be large; an effect the other way counts as inactive or inconclusive.

What was measured:
[1] = target: Glutathione peroxidase 1 (Homo sapiens) (UniProt P07203); assay: Primary qHTS Assay for Inhibitors of Recombinant Selenoprotein Glutathione Peroxidase 1 (GPX1) (AID 1845191); further: nearly all actives have a fitted effect of over 65% in size; on activity, negative = inhibition: on the % scale 0 is the no-effect control and ±100 the full control effect
Sequence of Glutathione peroxidase 1 (Homo sapiens) (P07203 whole entry, looked up): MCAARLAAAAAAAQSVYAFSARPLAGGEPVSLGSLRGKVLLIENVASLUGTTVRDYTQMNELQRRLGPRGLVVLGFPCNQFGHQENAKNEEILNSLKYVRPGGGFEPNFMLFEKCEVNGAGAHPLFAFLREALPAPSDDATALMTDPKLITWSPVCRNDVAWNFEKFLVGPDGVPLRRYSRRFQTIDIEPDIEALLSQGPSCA
Summary of the method: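 10 nM GPX1 + cpd, 30 min RT; start w/ 1 mM GSH, 0.5 mM cumene hydroperoxide, 0.5 mM NADPH, 100 nM GR, 0.01% BSA; buffer 50 mM Tris-HCl pH 7.5, 2 mM EDTA, 150 mM NaCl; Fl 340/450, 0 & 15 min.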

[2] = target: Phospholipid hydroperoxide glutathione peroxidase GPX4 (Homo sapiens) (UniProt P36969); assay: Primary qHTS Assay for Inhibitors of Recombinant Selenoprotein Glutathione Peroxidase 4 (GPX4) (AID 1845192); further: nearly all actives have a fitted effect of over 65% in size; on activity change, negative = inhibition: series mostly up to about 50 µM; on the % scale 0 is the no-effect control and ±100 the full control effect
Sequence of Phospholipid hydroperoxide glutathione peroxidase GPX4 (Homo sapiens) (P36969 whole entry, looked up): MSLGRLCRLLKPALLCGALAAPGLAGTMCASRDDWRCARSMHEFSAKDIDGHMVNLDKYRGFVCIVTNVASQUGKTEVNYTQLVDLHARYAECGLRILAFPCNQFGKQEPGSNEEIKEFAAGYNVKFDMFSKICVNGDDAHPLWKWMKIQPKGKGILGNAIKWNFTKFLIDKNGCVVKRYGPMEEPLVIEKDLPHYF
Summary of the method: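 NADPH consumption, followed by fluorescence at 340/450 nm between 0 and 15 min, reports GPX4 activity via coupled glutathione reductase (100 nM). Enzyme 200 nM was pre-exposed to compound 30 min; 0.5 mM cumene hydroperoxide and 1 mM GSH served as substrates.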

[3] = target: Luciferin 4-monooxygenase (Photinus pyralis) (UniProt P08659); assay: Primary firefly luciferase (FLuc) qHTS assay for identification of artifact compounds. (AID 1845220); further: nearly all actives have a fitted effect of over 60% in size;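 on activity change, negative = inhibition: series mostly up to about 54 µM; plate controls were DMSO vehicle for no effect and no enzyme for full effect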
Summary of the method: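 FLuc 10 nM; luciferin 10 uM; ATP 10 uM; Tris-acetate pH 7.6, Mg-acetate 10 mM; 15 min RT preincubation; 5 min reaction; luminescence.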

[4] = Primary fluorescence-based thiol-reactive (MSTI) qHTS assay for identification of artifact compounds. (AID 1845221); further: nearly all actives have a fitted effect of over 65% in size; further: potency means the concentration at half of the fitted maximal effect;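 on activity change, negative = thiol reactive: series mostly up to about 54 µM; thiol-reactive compounds lower the probe fluorescence signal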
Summary of the method: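 Thiol-reactive compounds detected by quenching of 4 uM MSTI fluorescence (525/598 nm) after 1 h room-temperature dark incubation in PBS pH 7.4, 2% DMSO. qHTS titration; percent inhibition Hill-fitted against Acetyl-MSTI/MSTI controls.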

[5] = system: Nanoluciferase (engineered Oplophorus gracilirostris luciferase); assay: Primary Nanoluciferase (NLuc) qHTS assay for identification of artifact compounds. (AID 1845222);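 further: NLuc secreted into diluted conditioned medium of S16 cells; series mostly up to about 54 µM; 0% = DMSO and -100% = no enzyme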
Summary of the method: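 NLuc from S16 cell medium (1:55) plus test compounds, 15 min, room temperature. Luminescence after Nano-Glo (1:100) addition, 5 min.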

[6] = Primary redox qHTS assay for identification of artifact compounds. (AID 1845223);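 further: 0% = DMSO and 100% = reference compound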
Summary of the method: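 Amplex Red (25 uM) and HRP (250 mU/mL) in HBSS, with compounds for 15 min, then 250 uM DTT for 30 min, room temperature, dark. Fluorescence 525/598 nm read; normalized to DMSO and 10 uM DA3003; Hill fit.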

CC(C)c1c(O)ccc2c1CC[C@H]1C(C)(C)CCC[C@]21C
inactive: Potency [1] | Potency [2] | Potency [3] | Potency [4] | Potency [5] | Potency [6]

C[C@@H]1O[C@@H](O[C@H]2[C@@H](OC(=O)[C@]34CCC(C)(C)CC3C3=CCC5[C@@]6(C)C[C@H](O)[C@H](O[C@@H]7O[C@H](CO)[C@@H](O)[C@H](O)[C@H]7O[C@@H]7OC[C@@H](O)[C@H](O)[C@H]7O)[C@@](C)(C(=O)O)C6CC[C@@]5(C)[C@]3(C)CC4)OC[C@H](O)[C@@H]2O)[C@H](O)[C@H](O)[C@H]1O[C@@H]1OC[C@@H](O)[C@H](O)[C@H]1O (stereo partly drawn)
inactive: outcome [1] inactive [at 9.52 µM] | activity change, negative = inhibition [2] 1.61% [at 9.73 µM] | outcome [3] inactive [at 11.6 µM] | activity change, negative = thiol reactive [4] 151% [at 11.5 µM] | activity, negative = inhibition [5] 3.4% [at 11.6 µM] | redox activity (% of DA3003) [6] 18.4% [at 11.5 µM]

CCn1c(=O)n([C@H]2CCCN(c3nccc(-c4cc5ccccc5o4)n3)C2)c2ccccc21
inactive: Potency [1] | Potency [2] | Potency [3] | Potency [4] | Potency [5] | Potency [6]

CCN1CCN(Cc2ccc(NC(=O)c3ccc(C)c(Oc4ccnc5[nH]ccc45)c3)cc2C(F)(F)F)CC1
inactive: Potency [1] | Potency [2] | Potency [3] | Potency [4] | Potency [5] | Potency [6]

CC(C)Oc1ccc(-c2cnc3c(-c4ccnc5ccccc45)cnn3c2)cc1
inactive: Potency [1] | Potency [2] | Potency [3] | Potency [4] | Potency [5] | Potency [6]

C=C1CC2[C@@]3(C)C=CC(=O)C(C)(C)C3=C(O)C(=O)[C@@]2(C)C2(C(=O)OC)C(=O)C(C)OC(=O)[C@@]12C (stereo partly drawn)
inactive: Potency [1] | Potency [2] | Potency [3] | Potency [4] | Potency [5] | Potency [6]

C/C=C(\C)C(=O)O[C@@H]1[C@@H](C)[C@]2(O)[C@@H]3C=C(C)C(=O)[C@H]3CC(CO)=C[C@H]2C2C(C)(C)[C@@]21OC(=O)C(C)CC (stereo partly drawn)
inactive: Potency [1] | Potency [2] | Potency [3] | Potency [4] | Potency [5] | Potency [6]

COC(CCc1ccc(O)cc1)CC(=O)CCc1ccc(O)cc1 (stereo not drawn)
inactive: Potency [1] | Potency [2] | Potency [3] | Potency [4] | Potency [5] | Potency [6]

COc1ccc(C(=O)Nc2c(Cl)cncc2Cl)cc1OC1CCCC1
inactive: Potency [1] | Potency [2] | Potency [3] | Potency [4] | Potency [5] | Potency [6]

Cc1ccc(-c2ncccn2)c(C(=O)N2C[C@H](COc3ccc(F)cn3)CC[C@H]2C)c1
inactive: Potency [1] | Potency [2] | Potency [3] | Potency [4] | Potency [5] | Potency [6]

C[C@@H]1O[C@@H](O[C@H]2[C@@H]3C=CO[C@@H](O[C@@H]4O[C@H](CO)[C@@H](O)[C@H](O)[C@H]4O)[C@@H]3[C@@]3(CO)O[C@@H]23)[C@H](O)[C@H](OC(=O)/C=C/c2ccccc2)[C@H]1O
inactive: Potency [1] | Potency [2] | Potency [3] | Potency [4] | Potency [5] | Potency [6]

COc1ccncc1C(=O)NC(=O)Nc1ccc(-c2ccccc2)c(C(F)(F)F)c1
inactive: Potency [1] | Potency [2] | Potency [3] | Potency [4] | Potency [5] | Potency [6]

CC(=O)NC(C)c1cnc(-c2cnc(Oc3ccc(OC(C)C)cc3)s2)s1 (stereo not drawn)
inactive: Potency [1] | Potency [2] | Potency [3] | Potency [4] | Potency [5] | Potency [6]

N#Cc1cc(CN2CCC(Nc3ncnc4sc(Cl)cc34)CC2)ccc1F
inactive: Potency [1] | Potency [2] | Potency [3] | Potency [4] | Potency [5] | Potency [6]

CN(c1ccc(NC(=O)Nc2ccccc2)cc1)S(=O)(=O)c1cnn(-c2ccc(F)cc2)c1
inactive: Potency [1] | Potency [2] | Potency [3] | Potency [4] | Potency [5] | Potency [6]

O=c1cc(N2CCN(c3cccc(C(F)(F)F)c3)CC2)[nH]c(=O)n1C1CCCCC1
inactive: Potency [1] | Potency [2] | Potency [3] | Potency [4] | Potency [5] | Potency [6]

COc1ccc(-c2cnc3c(-c4cccc5ncccc45)cnn3c2)cc1
inactive: Potency [1] | Potency [2] | Potency [3] | Potency [4] | Potency [5] | Potency [6]

Cc1ccc(S(=O)(=O)N2CCC[C@H]2c2ccc(F)cc2)cc1
inactive: Potency [1] | Potency [2] | Potency [3] | Potency [4] | Potency [5] | Potency [6]

COC1CC(=O)C23C(=O)NC(Cc4c[nH]c5ccccc45)C2C(C)C2(C)OC2C3/C=C/CC(C)CC1O (stereo not drawn)
inactive: Potency [1] | Potency [2] | Potency [3] | Potency [4] | Potency [5] | Potency [6]

C[C@@H](Nc1ncnc2[nH]c(-c3ccc(O)cc3)cc12)c1ccccc1
inactive: Potency [1] | Potency [2] | Potency [3] | Potency [5] | Potency [6]
active: Potency [4] 1.34 µM

COc1ccc(S(=O)(=O)n2cnc3cc(C)c(C)cc32)cc1
inactive: Potency [1] | Potency [2] | Potency [3] | Potency [4] | Potency [5] | Potency [6]

C/C=C(\C)C(=O)O[C@H]1C=C(CO)C(=O)[C@H](OC(C)=O)[C@H]1C(C)C
inactive: Potency [1] | Potency [2] | Potency [3] | Potency [4] | Potency [5] | Potency [6]

N#CC(CCCN1CCC(O)(c2ccc(Cl)cc2)CC1)(c1ccccc1)c1ccccc1
inactive: Potency [1] | Potency [2] | Potency [3] | Potency [4] | Potency [5] | Potency [6]
